# In the supplement of paper PMC3334620:
# Over roughly 33,000 sequences, “E-score (-0.5 to 0.5)” has its median near -0.012; the highest 2% begin near 0.27. This excerpt belongs to a sample that is enriched for the highest values.
# Target: T1, Vhr1 (UniProt P40522)
# T1 sequence: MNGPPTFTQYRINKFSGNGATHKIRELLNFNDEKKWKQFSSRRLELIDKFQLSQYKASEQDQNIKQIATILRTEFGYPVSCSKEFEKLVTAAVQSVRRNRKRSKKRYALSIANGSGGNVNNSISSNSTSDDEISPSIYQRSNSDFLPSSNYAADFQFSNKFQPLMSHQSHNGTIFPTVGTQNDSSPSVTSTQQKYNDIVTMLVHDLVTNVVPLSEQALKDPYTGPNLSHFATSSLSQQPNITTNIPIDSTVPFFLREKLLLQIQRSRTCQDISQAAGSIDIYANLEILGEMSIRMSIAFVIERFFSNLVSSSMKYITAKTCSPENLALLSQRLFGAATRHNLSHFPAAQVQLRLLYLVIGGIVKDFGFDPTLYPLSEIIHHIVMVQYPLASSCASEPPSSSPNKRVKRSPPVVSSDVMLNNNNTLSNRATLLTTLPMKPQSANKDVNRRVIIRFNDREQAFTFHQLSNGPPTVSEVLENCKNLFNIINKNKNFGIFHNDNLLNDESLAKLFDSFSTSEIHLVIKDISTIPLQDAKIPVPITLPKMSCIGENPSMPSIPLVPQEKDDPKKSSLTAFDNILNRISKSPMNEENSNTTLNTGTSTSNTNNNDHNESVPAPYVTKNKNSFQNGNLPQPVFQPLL
# Experiment: PBM E-score (8-mer binding enrichment) (E-score (-0.5 to 0.5)); higher = stronger / more preferred TF binding
# Conditions: protein concentration: 200 nM; construct: GST-full length
# Method: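 Universal 'all 10-mer' protein binding microarrays (Agilent AMADID 015681) probed with GST-tagged S. cerevisiae TFs (full-length or DBD) made by in vitro transcription/translation (PURExpress), about 100-200 nM. Bound TF was detected with fluorescent anti-GST. Each ungapped 8-mer (which stands for itself and its reverse complement) is scored by the PBM enrichment score (E-score), a modified Wilcoxon-Mann-Whitney statistic from -0.5 to +0.5, computed with the Universal PBM Analysis Suite. Scale: above 0.35 generally sequence-specific binding.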
row,Sequence,PBM E-score
1,AGAATCAT,0.323
2,CCAGGACA,-0.0732
3,AGTGTGAG,0.147
4,GCCCCACC,0.265
5,ATGCTTTG,0.0636
6,CCAGCCAA,-0.119
7,ATTGATTC,0.171
8,AATCATAG,0.329
9,GATATGCA,-0.0288
10,ACTGGCAC,-0.113
11,ACCCTCCC,0.307
12,CAATCATG,0.289
13,AAACAAGA,0.121
14,CCCCATGA,0.0682
15,CCGATCAC,0.0847
16,GTAGTCAA,0.262
17,TAGATTCA,-0.0459
18,AATCTCTC,-0.0867
19,CCACGTCA,-0.165
20,AGTCGGTG,0.246
21,AAGTCAAG,-0.156
22,TAGTTGAA,0.134
23,CGTGAGTC,0.428
24,TATAGGAA,0.0238
25,AGGGTGGA,0.0785

row,Sequence,PBM E-score
1,AGACATGG,0.192
2,ACACACTC,0.293
3,AAGTCGGC,-0.177
4,AACGACTA,0.0488
5,CTTTCAAC,-0.128
6,CATGAGTC,0.477
7,GTGATTGA,0.329
8,CAAGAGCG,0.0553
9,GAAGAGTC,0.194
10,CAATCACC,0.238
11,CTGTATCA,-0.0153
12,CCCTACTC,-0.067
13,ACGTGACT,0.41
14,GAGTCAGA,0.447
15,ATGAAGCG,-0.136
16,ATCGGTGA,0.181
17,ACGAGTCA,0.43
18,ATCATGGA,0.22
19,ATGATGAG,0.196
20,CACTCCTA,-0.262
21,GTCCGGAC,0.273
22,GATGACTA,0.447
23,CAGGAATC,0.313
24,ATCATGGC,0.143
25,CATTAGTC,0.257

row,Sequence,PBM E-score
1,CGACTACG,0.188
2,ACTCCCAA,0.112
3,ACGTCCAG,-0.147
4,AGGTGGAG,-0.191
5,GTCCAGCA,-0.0682
6,GCTGACAA,-0.0645
7,CTTACCCA,0.104
8,AGTCGACC,-0.0312
9,AACTGATC,0.157
10,AGCAATAA,-0.0386
11,CACCAGCC,0.143
12,AGATTCAA,-0.133
13,AACCATGC,0.234
14,ACTCACAG,0.325
15,GTATCATA,0.288
16,CTCACTGA,0.14
17,ACCACCCG,-0.0147
18,CTGATTCC,0.261
19,GTCACAGA,0.157
20,GAGACTGA,0.0631
21,ACTCACGA,0.243
22,CCCGCGGC,0.272
23,AGATTGGA,-0.0483
24,CAGAGTCG,0.328
25,AATGATGA,0.163

row,Sequence,PBM E-score
1,ATATCATA,0.216
2,CACTCAGA,0.12
3,AACGGGCC,-0.204
4,CGTCGGCA,0.044
5,ATTGAAGC,-0.163
6,CCCGCGGG,0.102
7,TGATTCAA,0.326
8,CACACCTC,0.285
9,AGTCTTGC,0.0289
10,GCTTAAAA,-0.0463
11,ACGCGATG,0.148
12,GGACTCAC,0.372
13,ACATAGTG,0.314
14,GCTCACCC,0.265
15,ACCCATAT,0.296
16,CTGGCAAG,-0.21
17,GACGTTAC,-0.062
18,AACACACT,0.205
19,TCCCGCCA,0.0546
20,CATGAGAG,0.147
21,ATCAGACC,0.0881
22,CGTCGGCC,-0.143
23,GTGCGATA,0.0799
24,GTCGCGAC,0.379
25,AGGATCCA,0.0343

row,Sequence,PBM E-score
1,ACACACAC,0.316
2,GATTCAGA,0.305
3,AAGAGTCG,0.281
4,AGGGTCAG,-0.161
5,CGTGATTA,0.236
6,AGTCGACG,0.278
7,AATGCTAT,-0.0368
8,TCGTCGCA,0.111
9,CGACTCAA,0.386
10,ATTATACC,0.112
11,GCACCTGA,-0.00933
12,CCCATGGA,0.0783
13,AATATATA,0.157
14,AAATAACG,-0.00647
15,AGCGACTG,0.194
16,ATCATGCC,0.0697
17,GAGGGTGA,0.153
18,AAAATCTT,-0.316
19,CGTCAGCA,-0.11
20,CTTTAACC,-0.127
21,ATACCCAC,0.176
22,CGCGACCC,0.153
23,CGTAATCC,-0.104
24,ACTCGCTA,0.133
25,TAGTCAAA,0.117

row,Sequence,PBM E-score
1,AGGCTGAG,-0.0574
2,CATAATCG,0.0927
3,ACCCTACC,0.00399
4,CGCACGCC,0.167
5,CACAGACA,0.0563
6,AAGCCATT,0.0335
7,GTATAGAC,0.145
8,GGACTAAC,-0.00735
9,ACACGACA,0.0664
10,AAAGGTGC,-0.162
11,ACTGCTCA,0.0795
12,TAAGCCTA,-0.259
13,GCCATGAC,0.0961
14,AGGACTGG,0.113
15,CGAGTCGA,0.224
16,GAGTAACC,0.106
17,ACTCAGTG,0.245
18,ACCGCCCT,-0.0373
19,CCCAGGCA,0.0398
20,CTGTCATA,0.0334
21,CAATGGTC,0.115
22,GTGGGTGA,0.331
23,CAACTATC,0.125
24,GAATCAGC,0.307
25,ATAGGGCG,-0.0674

row,Sequence,PBM E-score
1,GTCATCAC,0.229
2,CGTGACCC,0.141
3,AGAGTCCT,-0.17
4,GACGAGTC,0.276
5,CGATTTAG,-0.0352
6,GGGACTAA,-0.209
7,TGATAGCA,0.194
8,GTGAATGA,0.0662
9,CCCGCCCC,0.329
10,TGTCATAA,-0.0558
11,ACTAAAAT,-0.0643
12,ATGGTCCG,0.175
13,CCGAATCC,0.0952
14,CATGAGAC,0.274
15,GAGGTTGA,-0.131
16,TAGAATCA,0.185
17,AGTTTTTC,-0.152
18,CATTCAGA,0.0364
19,ATACTACG,-0.0642
20,CCAGACAC,-0.0651
21,ACTCATCA,0.32
22,ATATACTA,0.257
23,ACCCGCGA,0.144
